{"source": "PubChem BioAssay AID485364", "about": "(National Center for Advancing Translational Sciences (NCATS), 2010)", "note": "About 11,000 (3.1%) of roughly 360,000 compounds were called active. Roughly 4% stayed inconclusive and do not appear here. The sample holds actives, similar compounds and a random draw of the others, so the mix is not that of the screen. Calls follow the shape of the dose curve; as a rule, active = well fitted inhibition curve with a large enough effect; inconclusive = small, poorly fitted or top-dose-only effect; inactive = no such curve, though single readings can be large or run the other way. % is scaled to controls: 0 for no effect and ±100 for the full control effect; potency is read from the fitted curve at half-maximal effect."}
{"target": "Schistosoma mansoni thioredoxin glutathione reductase (TGR) (UniProt Q962Y6)", "assay": "qHTS Assay for the Inhibitors of Schistosoma Mansoni Peroxiredoxins; also: nearly all actives have a fitted effect of over 60% in size", "details": "purified TGR, DTNB reduction, TNB absorbance 405 nm; series mostly up to 114 µM; activity change, negative = inhibition: at the top concentration", "text": "Schistosomiasis is a major neglected tropical disease that currently affects over 200 million. It is caused by different species of flatworms, such as Schistosoma mansoni. Over the last century, drugs to treat the disease have evolved from potassium antimonyl tartrate, artemisinin, oxamniquine, to praziquantel, with praziquantel remaining the universally-used single drug of choice over the past three decades. However, transmission rates have changed little with praziquantel, and there is evidence for the development of drug resistant parasites. Because there is currently no suitable alternative therapy available, there is an urgent need to identify new targets and drugs for schistosomiasis treatment. Thioredoxin glutathione reductase (TGR), one uniquely positioned S. mansoni enzyme, has been identified as a major component of the worms' distinct and compressed antioxidant \"firewall\". TGR is a multifunctional enzyme that catalyzes the interconversion between reduced and oxidized forms of both glutathione (GSH) and thioredoxins, thus making it an attractive new antiparasitic target. Recently, a quantitative high-throughput screen of the NIH Molecular Libraries Small Molecule Repository (MLSMR, ~71K at the time of the screen in 2007) was performed using an assay that targeted both TGR and peroxiredoxin2 (Prx2, an H2O2-reducing enzymatic component of the S. mansoni redox \"firewall\") by following the decrease of NADPH fluorescence. […] Additional mechanistic link between exogenous NO donation and parasitic injury for the oxadiazole-2-oxide class of compounds was also expanded and better defined. Although the screen addressed both TGR and Prx2, the assay required post-screen target deconvolution for further characterization of the actives. In addition, the fluorescence assay was also subject to fluorescence interference from compound library members. We have developed a 1536-well-based kinetic HTS assay to address TGR alone. The assay followed the reduction of 5, 5'-dithiobis (2-nitrobenzoic acid) (DTNB) (Ellman's reagent) by NADPH and measured the increase in absorbance at 412 nm of the reaction product, TNB. […] This assay format can be used to screen the current MLSMR collection (with >300K compounds available) to find novel TGR inhibitors. Furoxan is a good choice to serve as a positive control in the primary HTS assay.\nThree microliters of reagents (100 uM NADPH and 20 nM TGR or 100 uM NADPH as no-enzyme control) were dispensed into 1,536-well black clear-bottomed plates. Compounds (23 nL) were transferred via Kalypsys pin tool equipped with 1536-pin array (10 nL slotted pins, V&P Scientific, San Diego, CA). The plates were then be incubated for 15 min at room temperature, and 1 uL aliquot of 500 uM NADPH were added, immediately followed by a 1 uL aliquot of 15 mM DTNB to start the reaction. The plate was transferred to a ViewLux high-throughput CCD imager (Perkin-Elmer, Wellesley, MA) where kinetic measurements of the TNB absorbance were acquired using a 405 excitation filter. Throughout the screen, reagent bottles and all liquid lines were made light-tight to minimize reagent degradation. All screening operations were performed on a fully integrated robotic system (Kalypsys, San Diego, CA) containing one RX-130 and two RX-90 anthropomorphic robotic arms (Staubli, Duncan, SC). Library plates were screened starting from the lowest and proceeding to the highest concentration, and a \"double-dipping\" step of the highest concentration was required to access higher concentrations of compounds. Vehicle-only plates, with DMSO being pin-transferred to the entire column 5-48 compound area, were inserted uniformly at the beginning and the end of each library in order to monitor for and record any shifts in the background, which can be affected by reagent dispensers or loss in enzyme activity overtime. […]"}
{"smiles": "COc1cccc(N(CC(=O)NCCSc2ccccn2)S(C)(=O)=O)c1", "activity change, negative = inhibition": "0.808% (inactive)"}
{"smiles": "CCCCOC(=O)CNc1nnc(SCC(=O)OCC)[nH]c1=O", "Potency": "14.1 µM (active)"}
{"smiles": "Cc1ccc(C(=O)CC2(O)C(=O)N(CCc3ccccc3)c3ccc(Br)cc32)cc1", "note": "(centres undefined)", "activity change, negative = inhibition": "0.876% (inactive)"}
{"smiles": "O=C1C2C3C=CC(C4CC34)C2C(=O)N1/N=C/c1ccc(-c2ccccc2[N+](=O)[O-])o1", "note": "(centres undefined)", "activity change, negative = inhibition": "-5.26% (inactive)"}
{"smiles": "COc1ccc(C)cc1NC(=O)CCc1c(C)nn(-c2ccc(N3CCOCC3)nn2)c1C", "activity change, negative = inhibition": "-3.54% (inactive)"}
{"smiles": "COc1ccccc1OCC(=O)O/N=C(\\N)c1ccccn1", "activity change, negative = inhibition": "11.4% (inactive)"}
{"smiles": "CC1C(=O)Nc2ccc(S(=O)(=O)N3CCN(c4ccccc4F)CC3)cc2NC1=O", "note": "(centres undefined)", "activity change, negative = inhibition": "0.0144% (inactive)"}
{"smiles": "Cc1cccc(NC(=O)CSc2nc(-c3ccco3)cc(C(F)(F)F)n2)c1C", "activity change, negative = inhibition": "12.2% (inactive)"}
{"smiles": "COc1ccc(CNC(=O)COCc2cc(-c3cccs3)on2)cc1OC", "activity change, negative = inhibition": "8.12% (inactive)"}
{"smiles": "Cc1ccc(C(=O)Nc2ccccc2F)cc1S(=O)(=O)N1CCOCC1", "activity change, negative = inhibition": "1.51% (inactive)"}
{"smiles": "CCN(CC(=O)Nc1ccc(Cl)c(S(=O)(=O)N(C)C)c1)Cc1nc2ccccc2c(=O)[nH]1", "Potency": "39.8 µM (active)"}
{"smiles": "Cc1ccc(-c2cc(C(F)(F)F)c(C#N)c(SCC(=O)Nc3ccccc3)n2)cc1", "activity change, negative = inhibition": "6.14% (inactive)"}
{"smiles": "CCOC(=O)c1c(-c2ccccc2)oc2ccc(OC(=O)N(C)C)cc12", "activity change, negative = inhibition": "-10.8% (inactive)"}
{"smiles": "Cc1c(Cl)cccc1NC(=O)CCS(=O)(=O)c1ccc2c(c1)oc(=O)n2C", "activity change, negative = inhibition": "-35.2% (inactive)"}
{"smiles": "O=C(O)CCC(=O)N(Cc1ccco1)c1nc(-c2ccccc2)cs1", "Potency": "44.7 µM (active)"}
{"smiles": "O=C(CSc1nc2c(c(=O)[nH]1)CN(Cc1ccc(F)cc1)CC2)Nc1ccccc1Cl", "activity change, negative = inhibition": "0.345% (inactive)"}
{"smiles": "O=C(NC1(C(F)(F)F)N=C(c2ccccc2)N(C2CCCCC2)C1=O)c1ccccc1F", "note": "(centres undefined)", "activity change, negative = inhibition": "-12.4% (inactive)"}
{"smiles": "COc1ccc(C2CC(c3cccs3)=NN2c2nc(C)c(C(C)=O)s2)cc1OC", "note": "(centres undefined)", "activity change, negative = inhibition": "0.274% (inactive)"}
{"smiles": "CC1CCC2(CC1)N=C(c1ccccc1)C(=O)N2CC(=O)Nc1ccc(F)c(Cl)c1", "note": "(centres undefined)", "activity change, negative = inhibition": "1.55% (inactive)"}
{"smiles": "Cc1cccc(C)c1-n1ncc(C(=O)NCCCN2CCCCC2)c1C1CCN(C(=O)OC(C)(C)C)CC1", "activity change, negative = inhibition": "4.07% (inactive)"}
{"smiles": "CC1CCN(c2nc3ccc(C(=O)N4CCN(c5ccccc5)CC4)cc3s2)CC1", "activity change, negative = inhibition": "2.12% (inactive)"}
{"smiles": "Cc1c2cnn(CC(=O)NCCCN3CC(C)CC(C)C3)c(=O)c2c(C)n1Cc1ccc(Cl)cc1", "note": "(centres undefined)", "activity change, negative = inhibition": "-1.92% (inactive)"}
{"smiles": "CC1CCN(CC(=O)c2c[nH]c3ccccc23)CC1", "activity change, negative = inhibition": "2.55% (inactive)"}
{"smiles": "CCc1ccc(NC(=O)CCCc2nnc3n(CCCOC)c(=O)c4sccc4n23)cc1", "activity change, negative = inhibition": "1.38% (inactive)"}
{"smiles": "COC(=O)c1cc(C(=O)N(Cc2ccccc2)c2ccccn2)cc([N+](=O)[O-])c1", "activity change, negative = inhibition": "-1.34% (inactive)"}
{"smiles": "CCOC(=O)c1ccccc1NC(=O)c1sc2nc(-c3ccc(F)cc3)cn2c1C", "activity change, negative = inhibition": "1.27% (inactive)"}
{"smiles": "COc1ccc(NC(=O)C2CCCN(S(=O)(=O)c3c(C)[nH]c(=O)[nH]c3=O)C2)c(OC)c1", "note": "(centres undefined)", "activity change, negative = inhibition": "0.241% (inactive)"}
{"smiles": "CC(C)c1nc(CNC(=O)CC2C(=O)NCCN2Cc2ccoc2)cs1", "note": "(centres undefined)", "Potency": "35.5 µM (active)"}
{"smiles": "Oc1ccc(C2Nc3cccc4cccc(c34)N2)cc1", "Potency": "14.1 µM (active)"}
{"smiles": "O=C1NC(=O)N(Cc2ccco2)C(=O)/C1=C\\c1ccc(-c2ccc(F)cc2)o1", "Potency": "11.2 µM (active)"}
{"smiles": "O=C(Nc1ccc2nc(SCC(=O)N3CCCc4ccccc43)sc2c1)c1ccc(F)cc1", "activity change, negative = inhibition": "-0.299% (inactive)"}
{"smiles": "COc1cc2ccccc2cc1C(=O)Nc1cccc(-c2nc3ccccc3o2)c1", "activity change, negative = inhibition": "-0.84% (inactive)"}
{"smiles": "Brc1ccc(C2=CC(c3ccco3)n3ncnc3N2)cc1", "note": "(centres undefined)", "Potency": "17.8 µM (active)"}
{"smiles": "COc1ccc(C(=O)Nc2cccc(C(=O)OCc3cc(=O)n4c5c(sc4n3)CCCC5)c2)cc1", "activity change, negative = inhibition": "3.52% (inactive)"}
{"smiles": "CCOC(=O)C1CCCN(C(=O)c2ccc(-n3ccc4ccccc43)s2)C1", "note": "(centres undefined)", "activity change, negative = inhibition": "9.63% (inactive)"}
{"smiles": "Cc1c(NC(=S)NCc2ccc(F)cc2)cccc1[N+](=O)[O-]", "activity change, negative = inhibition": "-22.1% (inactive)"}
{"smiles": "CCc1ccccc1NC(=O)N1CCC2(CC1)Oc1ccccc1C(=O)N2Cc1ccccc1F", "activity change, negative = inhibition": "5.66% (inactive)"}
{"smiles": "Cc1ccc(-n2ncc3c(=O)n(Cc4cccc(C(F)(F)F)c4)cnc32)cc1C", "activity change, negative = inhibition": "-1.38% (inactive)"}
{"smiles": "COc1ccc(C2CC(c3ccc(C)cc3)Nc3ncnn32)cc1", "note": "(centres undefined)", "activity change, negative = inhibition": "7.07% (inactive)"}
{"smiles": "CCC1=C/C(=C\\c2ccc3c(c2)OCO3)C(=O)S1", "Potency": "28.2 µM (active)"}
{"smiles": "O=[N+]([O-])c1cc(-c2nc(-c3ccccc3)no2)ccc1NCc1ccco1", "activity change, negative = inhibition": "9.25% (inactive)"}
{"smiles": "COc1ccc(OCC(=O)Nc2nnc(-c3ccco3)s2)cc1", "Potency": "28.2 µM (active)"}
{"smiles": "Cc1c(CNC(C)c2ccccc2)c(C(=O)O)c(C)n1Cc1c(F)cccc1Cl", "note": "(centres undefined)", "activity change, negative = inhibition": "-1.38% (inactive)"}
{"smiles": "COc1ccc(-c2cc(C(=O)Nc3sc4c(c3C(N)=O)CCCC4)no2)cc1", "activity change, negative = inhibition": "-10% (inactive)"}
{"smiles": "Cc1nc2sc(C)c(C)n2c(=O)c1S(=O)(=O)NCCc1ccc(Cl)cc1", "activity change, negative = inhibition": "0.289% (inactive)"}
{"smiles": "CCOc1cc(NS(=O)(=O)c2ccc(OC)cc2)c(OCC)cc1NC(C)=O", "activity change, negative = inhibition": "0% (inactive)"}
{"smiles": "Cc1ccc(Cn2c(C)c3cnn(CC(=O)NCc4ccccn4)c(=O)c3c2C)cc1", "Potency": "35.5 µM (active)"}
{"smiles": "COC(=O)C1=C(C)N(C)C(C)=C(C(=O)OC)C1c1cccc(Br)c1", "activity change, negative = inhibition": "-9.83% (inactive)"}
{"smiles": "CCC(=O)N1CCc2cc(Br)cc(S(=O)(=O)CCC(=O)NCCc3ccc(OC)c(OC)c3)c21", "activity change, negative = inhibition": "7.16% (inactive)"}
